The values below come from PubChem BioAssay (NCI).

Experiment in all cases: NCI-60 one-dose screen, 48 h (100 = growth as untreated, 0 = no growth, -100 = all killed)
Settings in all cases: 10 µM unless noted

For assay [1], the system named is DU-145 prostate.
Assay [2] has as its system K-562 leukemia.
For assay [3], the system named is MALME-3M melanoma.
The test system of assay [4] is MDA-MB-231 breast.
The subject of assay [5] is RXF 393 renal.
Assay [6] concerns SF-268 CNS.
Assay [7] relates to SF-295 CNS.
Assay [8] relates to UACC-257 melanoma.
The subject of assay [9] is M14 melanoma.
The test system of assay [10] is SF-539 CNS.

The panel holds about 83,000 compounds, 20% with a hit somewhere; the sample as a whole holds those more often.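 Testing used 96-well plates and a 48-hour single-concentration exposure. Example: -40 means 40% of the starting cells died.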 Unmarked numbers belong to inactive results. Calls of active or inactive are those of the source. Rule for the calls: active = growth percent below 10; inactive = the rest.

`COc1ccc(C(=O)c2sc3nc4c(cc3c2N)N2CCC4CC2)cc1OC`: the growth is 103% in assay [1]; 73.3% in [2]; 93% in [3]; 66.9% in assay [4]; 85.6% in assay [5]; 105% in assay [6]. In addition, the figures for the growth in assay [7], in assay [8] and in assay [9] were 88.9%, 111% and 109%, respectively.
As for `CC(=O)O[C@H](C[C@H](C(C)C)N(C)C(=O)[C@@H](NC(=O)[C@H]1CCCCN1C)C(C)C)c1nc(C(=O)N[C@@H](Cc2ccccc2)C[C@H](C)C(=O)O)c(CCOCc2ccccc2)s1`, the growth in assay [1] is -9.34% (active); in [2], 7.14% (active); in assay [3], 23.3%; in assay [4] it was 9.48% (active); in assay [5], 18.3%; in assay [6], 11.6%. The growth is -19.8% (active) in assay [7], -31.5% (active) in [10], 54.5% in assay [8] and -29.4% (active) in assay [9].
Turning to `CC(C)[C@]12O[C@H]1[C@@H]1O[C@]13[C@]1(O[C@H]1C[C@H]1c4c(C(=O)c5ccccc5)oc(OC(=O)c5ccccc5)c4CC[C@@]13C)[C@@H]2O`, the growth in assay [1] is 0.787% (active); in assay [2], -12.5% (active); in assay [3], -59.1% (active); in [4], 34.3%; in [5], -81.1% (active); in assay [6], -20.7% (active). In addition, the growth in [7] is 8.47% (active); in assay [10] it was -40.6% (active); in [8], -25.5% (active); in assay [9], -73.7% (active).
Take `CC(C)(NC(=O)O[C@@H]1CN2CCC1CC2)c1csc(-c2ccc(F)cc2)n1`: the growth was 112% in assay [1]; 94.5% in assay [2]; 97.1% in assay [3]; 102% in [4]; 105% in assay [5]; 88.7% in [6]. The growth in assay [7] was 101%; in [10], 95.3%; in [8], 102%; in [9], 84.9%.
With `c1ccc(COc2ccc3[nH]cc(CCN(Cc4ccccc4)Cc4ccccc4)c3c2)cc1`, the growth in [1] was 98.8%; in [2] it was 71.1%; in assay [3], 91.3%; in [4], 83.3%; in assay [5] it was 91.2%; in assay [6], 92.4%. Besides, the results for the growth in assay [7], in [10] and in assay [9] were 91.4%, 97.1% and 98.6%, respectively.
In the case of `CN1C(=O)N[C@H]2[C@@H]3NC(=O)c4ccc(Br)n4[C@@H]3C[C@]21O`, the growth was -8.47% (active) in assay [1]; -2.38% (active) in [2]; -27.3% (active) in [3]; -28% (active) in assay [4]; -27.5% (active) in assay [5]; -2.59% (active) in [6]. For the same compound, the growth in [7] is -36.2% (active); in [10] it was -59.8% (active); in assay [9], -70.8% (active).
For `CCCCN1CCCC[C@@H]1C(=O)N[C@H](C(=O)N(C)[C@H](C[C@@H](OC(C)=O)c1nc(C(=O)NC2CCC(C(=O)OC)CC2)cs1)C(C)C)C(C)C` (some centres undefined), the growth in assay [1] was 9.02% (active); in assay [2], 9.52% (active); in assay [3], 43.8%; in assay [4] it was 45.7%; in [5] it was 18.3%; in assay [6], 48.8%. The growth was 18.6% in [7], -5.06% (active) in [10], 59.4% in [8] and -2.18% (active) in [9].
As to `CC(=O)O[C@H]1CC[C@H]2[C@@H]3CC=C4c5nc(-c6ccccc6)sc5CC[C@]4(C)[C@H]3CC[C@]12C`, the growth is 86.1% in assay [1]; 8.09% (active) in [2]; 93.9% in assay [3]; 64.2% in assay [4]; 79.2% in assay [5]; 78.9% in assay [6]. The growth in assay [7] was -0.49% (active); in assay [10] it was 13.8%; in [8], 64.6%; in assay [9] it was 61.5%.
With `CCOC(=O)[C@@H](C)C[C@H](Cc1ccccc1)NC(=O)c1csc([C@@H](C[C@H](C(C)C)N(C)C(=O)[C@@H](NC(=O)[C@H]2CCCCN2C)C(C)(C)C)OC(C)=O)n1`, the growth in assay [1] was 2.47% (active); in assay [2], 5.06% (active); in assay [3], 62.4%; in assay [4] it was -5.5% (active); in assay [5] it was 23.8%; in [6], 24.9%. Moreover, the growth in [7] was -8.4% (active); in [10] it was -13.6% (active); in [8] it was 41.7%; in assay [9], -14.6% (active).
Consider `CCCCCCCCCCCCCCCCCCOc1ccccc1COP(=O)(O)OOCC[N+](C)(C)C`, for which the growth in assay [1] is 9.26% (active); in assay [2], 1.4% (active); in [3], -12.3% (active); in assay [4] it was -40.7% (active); in assay [5], -64.7% (active); in assay [6] it was 10.6%. Further, the growth is 27.2% in [7], 7.74% (active) in [10], 11.5% in assay [8] and -29.1% (active) in [9].
As to `CCCCOc1ccc(C(N)Cc2ccccc2)cc1` (centres undefined), the growth in assay [1] was 109%; in [2], 54.2%; in assay [3], 106%; in assay [4], 75.1%; in [5], 104%; in assay [6], 85.4%. The growth is 113% in [7], 102% in assay [10] and 87.1% in [9].
As to `ClCCN(CCCl)Cc1ccc(Nc2ccnc3cc(Cl)ccc23)cc1`, the growth in assay [1] is 18.6%; in assay [2], 35.6%; in assay [3], 57.4%; in assay [4], 56.3%; in assay [5], -59.1% (active); in [6], 25.3%. The growth in assay [10] was -20.2% (active); in assay [8] it was 56.2%; in assay [9] it was 49.7%.
As for `N#C[Se]Cc1cc(-c2ccccc2)n(-c2ccc(S(N)(=O)=O)cc2)n1`, the growth in assay [1] is -85.6% (active); in assay [2], 4.33% (active); in assay [3] it was -47% (active); in assay [4], -68.3% (active); in assay [5], -3.45% (active); in assay [6], -59.8% (active). The growth in assay [7] was -55.8% (active); in assay [8] it was -70.2% (active); in assay [9], -62.2% (active).
